Experimental findings from PubChem BioAssay are described below.

The source made the active and inactive calls.

A short description of assay [1]: small molecules captured by biotinylated probe aFSTL3 – biochemical, small-molecule microarray, fluorescence 635/667, stem cell growth factor project, primary screen (AID 1064).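 Also: measures binding of the biotinylated anti-FSTL3 antibody to printed compounds.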 As to conditions: higher = more signal.
The nature of assay [2]: binders from COS7 lysate, DM2A8 probe, primary screen, torsin A project, cell lysate, small-molecule microarray, fluorescence 635/667 (AID 1065). The conditions noted are these: higher = more signal, COS7 lysate expressing mutant human TOR1A.
Assay [3] in a line: small molecules captured by biotinylated probe aFGF2 – biochemical, small-molecule microarray, fluorescence 635/667, stem cell growth factor project, primary screen (AID 1067).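 Also: measures binding of biotinylated aFGF2 protein to printed compounds on slides; z-score merges feature fluorescence and signal-to-noise across triplicate slides.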 The conditions noted are these: higher = more signal.
A short description of assay [4]: small molecules captured by biotinylated probe aFGF10 – biochemical, small-molecule microarray, fluorescence 635/667, stem cell growth factor project, primary screen (AID 1071).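 Also: score merges 667 nm spot intensity and signal to noise from triplicate slides.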 The conditions noted are these: higher = more signal.
The target in assay [5] is Neurogenic locus notch homolog protein 2 (Homo sapiens) (UniProt Q04721). Description: small molecules binding Notch2 protein – biochemical, small-molecule microarray, 635 nm fluorescence, stem cell growth factors, primary screen (AID 1073). As to conditions: higher = more signal.
Assay [6] has as its target Pro-neuregulin-1, membrane-bound isoform (Homo sapiens) (UniProt Q02297). Description: small molecules binding neuregulin-1 protein – biochemical, small-molecule microarray, fluorescence 635/667, psychiatric disease protein project, primary screen (AID 1075).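 Also: score combines 667 nm spot fluorescence with signal to noise.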 As to conditions: NRG1 binding, 635 nm fluorescence, higher = more signal.
The test system of assay [7] is Neuregulin-1 EGF-like domain. Description: small molecules binding NRG1 EGF domain – biochemical, small-molecule microarray, 635 nm fluorescence, primary screen (AID 1081).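 Also: binding of the protein to compounds printed on small-molecule microarray slides.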 As to conditions: higher = more signal.
The nature of assay [8]: FRG1 expression reporter modulators in myotubes – cell-based, C2C12 myotubes, firefly/Renilla luciferase, luminescence, FRG1 inhibition for FSHD, primary screen (AID 1084). As to conditions: FRG1 promoter luciferase, higher = more signal, called active from +8 up or from −8 down.
Assay [9] can be described thus: small molecules captured by biotinylated probe aFST – biochemical, small-molecule microarray, fluorescence 635/667, stem cell growth factor project, primary screen (AID 1086).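 Also: score merges 667 nm fluorescence with signal-to-noise of each printed compound spot.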 As to conditions: higher = more signal.
Assay [10] is described as follows: binders of probe aHhip on microarray, primary screen, stem cell growth factor project, biochemical, small-molecule microarray, fluorescence 635/667 (AID 1087).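 Also: score merges spot fluorescence at 667nm with spot signal to noise ratio.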 As to conditions: higher = more signal.
The subject of assay [11] is PRMT1 (protein arginine N-methyltransferase 1). Put plainly: small molecules binding arginine methyltransferase PRMT1 – biochemical, small-molecule microarray, 635 nm fluorescence, primary screen (AID 1088).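 Also: binding of Prmt1 protein to compounds spotted on small-molecule microarray slides.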 The conditions noted are these: higher = more signal.
A short description of assay [12]: growth effects on S. cerevisiae YJM789 – YJM789 clinical isolate, OD600, 24 h, basal, primary screen (AID 1089).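 Also: growth of clinical yeast isolate S. cerevisiae YJM 789 seeded 1000 cells per well; test concentration not given here.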 The conditions noted are these: higher = more signal, called active from +8 up or from −8 down.
Assay [13] is described as follows: S. pombe growth modifiers, basal conditions – strain 972, OD600, 24 h, no modulator, primary screen (AID 1090).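 Also: basal condition with compound alone and no growth modifier present; test concentration not given here.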 The conditions noted are these: S. pombe 972 growth, higher = more signal, called active from +8 up or from −8 down.
Assay [14] can be described thus: budding yeast growth modifiers under rapamycin – strain BY4716, OD600, 96 h, primary screen (AID 1091). Also: test concentration not given here. The conditions noted are these: S. cerevisiae BY4716 + rapamycin, higher = more signal, called active from +8 up or from −8 down.
Assay [15] addresses Torsin-1A-interacting protein 2 (Homo sapiens) (UniProt Q8NFQ8). Put plainly: small molecules binding lysate-expressed LULL1 – cell lysate, human LULL1 lysate, 635/667 nm fluorescence, primary screen (AID 1092).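 Also: probe is lysate of COS7 cells overexpressing human LULL1; score merges per-feature 667 nm fluorescence with signal-to-noise.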 As to conditions: small-molecule microarray, hLULL1 lysate binding, 635 nm fluorescence; higher = more signal.
A short description of assay [16]: optical density change of DRC41 E. coli – strain DRC41, OD650, 24 h, E. coli filamentation project, primary screen (AID 1093).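 Also: MC1000 strain lacking acrAB efflux and sulA so SOS filamentation is blocked; test concentration not given here.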 The conditions noted are these: E. coli DRC41 growth, higher = more signal, called active from +8 up or from −8 down.
The nature of assay [17]: probe aLefty2 binding to arrayed compounds – biochemical, biotinylated probe, 635/667 nm fluorescence, primary screen (AID 1094).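 Also: score merges spot fluorescence near 667 nm with spot signal-to-noise ratio.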 As to conditions: small-molecule microarray, higher = more signal.
Assay [18] concerns Noggin (protein binding on small-molecule microarray). Put plainly: small molecules binding Noggin protein – biochemical, 635/667 nm fluorescence, primary screen (AID 1095).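 Also: score merges 667 nm feature fluorescence with signal to noise over triplicate slides.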 The conditions noted are these: 635 nm fluorescence, higher = more signal.
For assay [19], the target named is Neurogenic locus notch homolog protein 3 (Homo sapiens) (UniProt Q9UM47). Put plainly: small molecules binding NOTCH3 protein – biochemical, 635/667 nm fluorescence, primary screen (AID 1096). The conditions noted are these: small-molecule microarray, 635 nm fluorescence, higher = more signal.
The nature of assay [20]: probe aEGFR binding to arrayed compounds – biochemical, biotinylated probe, 635/667 nm fluorescence, primary screen (AID 1097).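 Also: probe is a biotinylated anti-EGFR antibody binding compounds printed on slides; score combines fluorescence near 667 nm and signal to noise of each spot.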 The conditions noted are these: small-molecule microarray, higher = more signal.

Sequence of Neurogenic locus notch homolog protein 3 (Homo sapiens) (Q9UM47 whole entry, looked up): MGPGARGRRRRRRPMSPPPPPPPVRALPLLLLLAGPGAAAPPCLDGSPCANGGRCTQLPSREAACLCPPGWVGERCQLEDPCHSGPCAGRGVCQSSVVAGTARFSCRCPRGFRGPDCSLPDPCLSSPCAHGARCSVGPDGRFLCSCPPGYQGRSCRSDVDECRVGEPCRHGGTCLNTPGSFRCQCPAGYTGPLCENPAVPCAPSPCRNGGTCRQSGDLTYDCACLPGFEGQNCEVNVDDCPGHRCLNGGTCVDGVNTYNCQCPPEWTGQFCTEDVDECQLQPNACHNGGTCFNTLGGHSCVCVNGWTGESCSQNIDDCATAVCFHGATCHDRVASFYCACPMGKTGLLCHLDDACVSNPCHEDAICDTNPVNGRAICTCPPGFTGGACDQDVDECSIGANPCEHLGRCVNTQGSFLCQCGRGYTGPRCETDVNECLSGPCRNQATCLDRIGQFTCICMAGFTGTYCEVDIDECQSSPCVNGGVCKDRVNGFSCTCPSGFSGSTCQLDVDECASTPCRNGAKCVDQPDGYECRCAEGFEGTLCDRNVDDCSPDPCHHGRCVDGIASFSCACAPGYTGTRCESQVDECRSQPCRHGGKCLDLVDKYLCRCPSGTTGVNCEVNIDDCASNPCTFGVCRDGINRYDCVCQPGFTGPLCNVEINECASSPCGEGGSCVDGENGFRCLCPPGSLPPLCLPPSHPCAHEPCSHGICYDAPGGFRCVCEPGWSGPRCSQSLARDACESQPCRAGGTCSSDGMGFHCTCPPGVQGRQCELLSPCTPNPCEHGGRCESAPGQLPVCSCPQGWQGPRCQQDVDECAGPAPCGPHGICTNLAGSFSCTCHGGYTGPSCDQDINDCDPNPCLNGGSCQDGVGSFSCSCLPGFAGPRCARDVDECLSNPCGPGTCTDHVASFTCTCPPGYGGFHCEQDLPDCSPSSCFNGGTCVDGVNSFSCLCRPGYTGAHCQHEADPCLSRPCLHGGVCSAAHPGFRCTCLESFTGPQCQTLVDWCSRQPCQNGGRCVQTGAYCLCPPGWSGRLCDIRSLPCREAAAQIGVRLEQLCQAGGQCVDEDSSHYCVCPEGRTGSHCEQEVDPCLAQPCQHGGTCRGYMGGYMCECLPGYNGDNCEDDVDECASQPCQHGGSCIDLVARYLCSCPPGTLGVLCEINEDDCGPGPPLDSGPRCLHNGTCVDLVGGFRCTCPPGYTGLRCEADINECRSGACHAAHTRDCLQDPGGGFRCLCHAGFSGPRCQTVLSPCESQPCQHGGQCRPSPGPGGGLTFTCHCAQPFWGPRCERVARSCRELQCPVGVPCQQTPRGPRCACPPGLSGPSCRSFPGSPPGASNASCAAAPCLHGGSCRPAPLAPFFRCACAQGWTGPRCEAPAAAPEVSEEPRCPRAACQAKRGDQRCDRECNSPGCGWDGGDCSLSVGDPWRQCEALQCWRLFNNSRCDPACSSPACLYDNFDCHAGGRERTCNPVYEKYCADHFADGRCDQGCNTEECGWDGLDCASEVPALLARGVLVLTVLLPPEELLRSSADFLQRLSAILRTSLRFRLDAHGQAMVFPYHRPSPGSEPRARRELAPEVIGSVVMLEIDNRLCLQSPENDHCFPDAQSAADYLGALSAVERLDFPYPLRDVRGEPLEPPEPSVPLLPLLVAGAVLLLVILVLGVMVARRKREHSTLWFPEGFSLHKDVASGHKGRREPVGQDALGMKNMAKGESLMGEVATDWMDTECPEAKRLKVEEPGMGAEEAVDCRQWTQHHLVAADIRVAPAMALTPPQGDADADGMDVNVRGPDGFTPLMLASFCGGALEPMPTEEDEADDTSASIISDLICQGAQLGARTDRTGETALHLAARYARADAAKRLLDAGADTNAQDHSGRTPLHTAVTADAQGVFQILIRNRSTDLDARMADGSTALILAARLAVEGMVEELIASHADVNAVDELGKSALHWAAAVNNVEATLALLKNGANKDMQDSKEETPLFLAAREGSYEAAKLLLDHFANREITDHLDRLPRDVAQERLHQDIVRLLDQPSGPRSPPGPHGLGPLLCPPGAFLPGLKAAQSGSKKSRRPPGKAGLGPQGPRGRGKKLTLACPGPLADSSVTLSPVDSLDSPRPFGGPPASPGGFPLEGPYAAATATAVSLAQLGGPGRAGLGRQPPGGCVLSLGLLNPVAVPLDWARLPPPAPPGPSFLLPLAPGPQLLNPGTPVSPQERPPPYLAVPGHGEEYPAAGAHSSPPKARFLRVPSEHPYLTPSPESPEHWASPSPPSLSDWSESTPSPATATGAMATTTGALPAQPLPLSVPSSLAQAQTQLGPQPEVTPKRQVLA
Sequence of Neurogenic locus notch homolog protein 2 (Homo sapiens) (Q04721 whole entry, looked up, canonical isoform): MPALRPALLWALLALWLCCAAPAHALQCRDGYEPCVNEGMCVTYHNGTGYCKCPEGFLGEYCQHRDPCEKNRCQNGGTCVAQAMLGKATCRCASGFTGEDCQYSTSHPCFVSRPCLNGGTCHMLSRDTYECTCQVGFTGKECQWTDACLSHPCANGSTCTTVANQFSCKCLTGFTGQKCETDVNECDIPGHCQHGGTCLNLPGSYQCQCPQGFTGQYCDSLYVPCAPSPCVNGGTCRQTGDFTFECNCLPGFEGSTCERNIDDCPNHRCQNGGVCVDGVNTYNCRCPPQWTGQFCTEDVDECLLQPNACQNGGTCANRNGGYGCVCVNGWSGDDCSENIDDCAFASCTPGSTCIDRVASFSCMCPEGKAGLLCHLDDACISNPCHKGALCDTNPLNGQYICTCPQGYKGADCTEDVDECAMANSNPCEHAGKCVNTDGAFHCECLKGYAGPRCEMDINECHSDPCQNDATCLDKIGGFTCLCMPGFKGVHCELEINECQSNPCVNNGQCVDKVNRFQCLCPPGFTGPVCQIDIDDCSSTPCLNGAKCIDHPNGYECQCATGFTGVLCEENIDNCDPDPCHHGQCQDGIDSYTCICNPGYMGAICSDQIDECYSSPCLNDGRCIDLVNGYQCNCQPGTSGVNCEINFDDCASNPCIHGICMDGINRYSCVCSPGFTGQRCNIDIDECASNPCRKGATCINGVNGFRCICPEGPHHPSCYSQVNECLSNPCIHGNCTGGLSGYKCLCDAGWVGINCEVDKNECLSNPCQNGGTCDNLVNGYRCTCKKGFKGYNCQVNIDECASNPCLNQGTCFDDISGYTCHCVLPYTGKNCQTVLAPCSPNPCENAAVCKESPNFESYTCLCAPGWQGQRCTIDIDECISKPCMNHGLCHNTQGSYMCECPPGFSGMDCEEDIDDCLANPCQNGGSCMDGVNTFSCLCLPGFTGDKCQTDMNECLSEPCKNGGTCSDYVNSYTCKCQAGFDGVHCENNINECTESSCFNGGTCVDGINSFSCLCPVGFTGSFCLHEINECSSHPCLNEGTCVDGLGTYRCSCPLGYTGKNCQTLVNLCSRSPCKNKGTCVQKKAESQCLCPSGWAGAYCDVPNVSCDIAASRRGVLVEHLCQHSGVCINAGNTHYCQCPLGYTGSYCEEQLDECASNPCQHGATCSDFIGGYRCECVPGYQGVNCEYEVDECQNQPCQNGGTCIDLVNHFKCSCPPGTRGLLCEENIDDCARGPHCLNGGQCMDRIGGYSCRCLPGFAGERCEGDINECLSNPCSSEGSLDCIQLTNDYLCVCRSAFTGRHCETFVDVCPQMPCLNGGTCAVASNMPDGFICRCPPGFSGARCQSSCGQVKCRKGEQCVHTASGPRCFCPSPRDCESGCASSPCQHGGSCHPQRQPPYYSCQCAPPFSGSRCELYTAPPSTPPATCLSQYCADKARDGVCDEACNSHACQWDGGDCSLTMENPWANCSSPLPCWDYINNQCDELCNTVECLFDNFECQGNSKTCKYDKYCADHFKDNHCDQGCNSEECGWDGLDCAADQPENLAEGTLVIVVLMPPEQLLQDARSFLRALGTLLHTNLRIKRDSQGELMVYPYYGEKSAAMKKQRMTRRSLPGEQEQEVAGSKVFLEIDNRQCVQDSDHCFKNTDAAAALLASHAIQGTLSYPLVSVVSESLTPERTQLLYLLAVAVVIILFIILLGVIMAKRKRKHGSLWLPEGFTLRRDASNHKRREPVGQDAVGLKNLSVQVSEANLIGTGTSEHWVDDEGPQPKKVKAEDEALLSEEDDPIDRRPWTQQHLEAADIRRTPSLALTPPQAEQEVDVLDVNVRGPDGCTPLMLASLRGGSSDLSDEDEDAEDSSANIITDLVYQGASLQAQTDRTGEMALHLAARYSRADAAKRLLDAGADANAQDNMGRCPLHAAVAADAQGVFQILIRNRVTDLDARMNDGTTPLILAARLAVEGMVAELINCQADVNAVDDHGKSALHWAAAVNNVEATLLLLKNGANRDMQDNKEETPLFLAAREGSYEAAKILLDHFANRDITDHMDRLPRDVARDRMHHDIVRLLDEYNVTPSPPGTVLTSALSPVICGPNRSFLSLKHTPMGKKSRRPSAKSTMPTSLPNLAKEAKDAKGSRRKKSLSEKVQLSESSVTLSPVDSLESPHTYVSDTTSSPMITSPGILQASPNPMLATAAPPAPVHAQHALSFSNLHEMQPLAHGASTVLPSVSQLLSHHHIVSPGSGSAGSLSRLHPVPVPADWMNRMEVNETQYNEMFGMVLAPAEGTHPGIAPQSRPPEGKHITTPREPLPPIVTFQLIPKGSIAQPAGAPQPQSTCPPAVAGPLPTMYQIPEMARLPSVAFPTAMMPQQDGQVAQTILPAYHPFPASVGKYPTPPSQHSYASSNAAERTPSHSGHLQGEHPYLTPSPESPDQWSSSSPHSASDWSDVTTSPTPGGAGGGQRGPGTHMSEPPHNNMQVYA

On to `COC(=O)[C@@]1(Cc2ccccc2)[C@H]2c3cc(C(=O)N(C)C)n(Cc4ccsc4Br)c3C[C@H]2CN1C(=O)c1ccccc1`, for which the composite z-score in assay [1] turned out to be 0.102; in assay [2] it was 0.106; in assay [3], 0.215; in assay [4], 0.746; in assay [5], 1.61; in [6], 0.823. Further, the composite z-score in assay [7] was 1.12; in [9], 1.67; in [10], -0.113; in [11] it was -0.481; in assay [15], 3.32; in assay [17] it was 0.313. Further, the values for the composite z-score in assay [18], in [19] and in [20] were 0.0244, 1.05 and 0.196, respectively. In addition, the z-score in assay [8] is 0.332 (inactive); in [12], 1.04 (inactive); in assay [13] it was 1.17 (inactive); in assay [14], 2.66 (inactive); in assay [16], 0.166 (inactive).

With `COc1ccc(C#Cc2ccc3c(c2)[C@]2(C(=O)N3)[C@H](c3ccccc3OCCO)N3[C@H](c4ccccc4)[C@H](c4ccccc4)OC(=O)[C@H]3[C@@H]2C(=O)Nc2nc3ccccc3s2)cc1`, the composite z-score in assay [1] is -0.541; in assay [2], -0.0327; in [3] it was -0.0232; in assay [4], 0.615; in assay [5], 1.18; in assay [6], 0.65. Besides, the composite z-score in [7] was 1.17; in [9], 0.362; in [10] it was -0.0618; in assay [11], 1.54; in assay [15], 1.95; in assay [17] it was 0. The composite z-score is 0.785 in assay [18], 1.09 in [19] and -0.0549 in assay [20]. For the same compound, the z-score in assay [8] was 2.1 (inactive); in assay [12], 2.95 (inactive); in assay [13], 1.47 (inactive); in assay [14], 0.871 (inactive); in assay [16], 0.0309 (inactive).

For the compound `COCCOC(=O)N1C(=O)[C@@]2(c3ccccc31)[C@H](c1ccccc1OCCO)N1[C@H](c3ccccc3)[C@H](c3ccccc3)OC(=O)[C@H]1[C@@H]2C(=O)N1CCN(c2ncccn2)CC1`, the composite z-score in [1] is 0.0686; in assay [2] it was 1.07; in assay [3] it was -0.0629; in assay [4], 0.0228; in assay [5] it was 0.598; in assay [6] it was 1.38. Also, the composite z-score in assay [7] is 1.18; in assay [9], 0.152; in assay [10], -0.0672; in assay [11], 1.54; in assay [15] it was 2.59; in [17], -0.0529. Besides, the values for the composite z-score in assay [18], in [19] and in [20] were 0.994, 1.11 and -0.12, respectively. Moreover, the z-score was -2.05 (inactive) in assay [8]; 1.68 (inactive) in assay [12]; 1.58 (inactive) in assay [13]; 8.88 (active) in assay [14]; 0.22 (inactive) in [16].

As to `COCCOC(=O)N1C(=O)[C@@]2(c3cc(C#CCCO)ccc31)[C@H](C(=O)N1CCCCCCC1)[C@H]1C(=O)O[C@H](c3ccccc3)[C@H](c3ccccc3)N1[C@@H]2c1ccc(OCCO)cc1`, the composite z-score in assay [1] is 3.17; in [2] it was 0.912; in assay [3], 0.68; in [4], 0.395; in [5] it was 1.25; in assay [6], 1.01. In addition, the composite z-score in assay [7] was 1.18; in assay [9] it was 2.87; in assay [10] it was 0.0111; in assay [11], 1.51; in [15], 3.52; in [17], 1.53. Also, the results for the composite z-score in assay [18], in assay [19] and in [20] were 1.55, 0.93 and 1.04, respectively. For the same compound, the z-score is -1.07 (inactive) in [8]; 1.33 (inactive) in assay [12]; 1.3 (inactive) in assay [13]; 2.08 (inactive) in assay [14]; 0.584 (inactive) in assay [16].

Regarding `C=CCNC(=O)[C@H]1[C@@H]2C(=O)O[C@@H](c3ccccc3)[C@@H](c3ccccc3)N2[C@@H](c2ccccc2OCCO)[C@]12C(=O)Nc1ccc(C#CCCO)cc12`, the composite z-score in assay [1] was 0.103; in assay [2], -0.773; in assay [3] it was 0.882; in assay [4], -0.0077; in [5], 0.119; in assay [6], 0.82. In addition, the composite z-score is 0.537 in assay [7]; -0.155 in assay [9]; 0.142 in assay [10]; -0.294 in assay [11]; 2.24 in assay [15]; -0.0617 in assay [17]. In addition, the composite z-score in [18] is -0.76; in assay [19] it was -0.104; in [20], -0.0353. Also, the z-score in assay [8] is -5.02 (inactive); in assay [12], 1.69 (inactive); in [13] it was -0.648 (inactive); in [14], 4.32 (inactive); in assay [16] it was -0.462 (inactive).
